{"source": "PubChem BioAssay (NCATS)", "note": "Records with an inconclusive call do not appear. Unmarked numbers belong to inactive results. Active and inactive are the calls of the source. The call rests on the fitted dose curve; in most records, active means well fitted inhibition curve with a large enough effect; inconclusive means small, poorly fitted or top-dose-only effect; inactive means no such curve, though single readings can be large or run the other way."}
{"experiment": "Primary qHTS for inhibitors of La Crosse Virus (LACV) - induced cell death in SH-SY5Y cells (AID 1508616);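 further: top concentration of the series differs between compounds; 0% = infected DMSO wells and 100% = uninfected DMSO wells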", "conditions": "SH-SY5Y LACV cytopathicity rescue, ATP luminescence, 6 d; series mostly up to 4.29 µM; activity change: at the top concentration", "excerpt": "Assay Provider: Karin Peterson Ph.D.\nNational Institute of Allergy and Infection Diseases, National Institute of Health\nLa Crosse Virus (LACV) is a California serogroup mosquito-borne arbovirus, family Peribunyaviridae, which is an endemic pathogen in North America and can induce a rare, life-threatening neurological disease in children. LACV was first isolated in the early 1960s, from a summer \"rural encephalitis\" case in La Crosse, Wisconsin, USA. Since then, LACV encephalitis cases have been found in more than twenty states, with most cases in the Mississippi and Ohio River basins. The life cycle of LACV is maintained between the vector, the eastern tree-hole mosquito Aedes triseriatus, and vertebrate hosts including eastern gray squirrels (Sciurus carolinensis) and chipmunks (Tamiasstriatus grinseus). […] Most LACV infections in humans are asymptomatic or induce mild clinical symptoms of fever, headache, lethargy and vomiting. However, in some cases LACV can cause severe neuroinvasive disease, including encephalitis, meningitis, and meningoencephalitis, requiring hospitalization. To date, there is neither a licensed vaccine nor a Food and Drug Administration (FDA) approved antiviral therapy available to prevent or treat LACV encephalitis. The primary treatment for viral encephalitis is palliative care due to the lack of therapeutics. In the current study, we conducted a screen of 4,096 FDA approved and bioactive small molecules against LACV, by screening for rescue of LACV-induced cell death in SH-SY5Y cells.\nLACV-induced cytopathicity assay\nSEQUENCE No. (1,2, 3, etc.); […] (e.g., Cells, Incubation, Reagent, etc.); VALUE and DESCRIPTION.\n1. Reagent; 2 uL; Cell solution.\n3. Compounds; 23nL; Compound library\n4. Reagent; 12 uL; LACV virus\n6. Reagent; 24 uL; ATPLite (PerkinElmer)\n7. Time; 5 min; Room temperature\n8. Detection; Luminescence; View\nNOTES (numbers refer to sequence above)\n1. Seed 6000 SH-SY5Y cells (ATCC CRL-2266) in 2 microL/well media (DMEM/F12 10% FBS, 1x L-Glutamine, 1x Pyruvate, 1x NEAA, 1x Pen/Strep) in 384-well assay plates (tissue culture treated, white, solid bottom).\n2. Incubate at 37 degrees C with 5% CO2 for 24 hr.\n3. Dispense 23 nL/well compounds in DMSO via pin transfer.\n4. Dispense 12 microL/well of LACV (LACV/human/1978) in media at 0.01 MOI.\n5. Incubate at for 6 days at 37C 5% CO2\n6. Dispense 24 microL/well of ATPLite 1step Luminescence assay system (PerkinElmer).\n7. Incubate for 5 min at room temperature.\n8. Read luminescence signal (Viewlux plate reader, PerkinElmer). Data was normalized with DMSO control wells containing LACV as 0%, and DMSO control wells without virus as 100%."}
{"smiles": "c1ccc(N2CCNCC2)cc1", "activity change": "8.09%"}
{"smiles": "O=c1c(C2CC(c3ccc(-c4ccc(Br)cc4)cc3)Cc3ccccc32)c(O)sc2ccccc12", "note": "(stereo not given)", "activity change": "3.03%"}
{"smiles": "C#C[C@]1(O)CC[C@H]2[C@@H]3CCC4=CC(=O)CC[C@]4(C)[C@H]3CC[C@@]21C", "activity change": "6.92%"}
{"smiles": "O=c1oc2ccccc2c(O)c1Cc1c(O)c2ccccc2oc1=O", "activity change": "3.25%"}
{"smiles": "CCCCC/C=C\\C/C=C\\C/C=C\\C/C=C\\CCCC(=O)NCC(=O)O", "outcome": "inactive"}
{"smiles": "CCC1(c2ccc(N)cc2)CCC(=O)NC1=O", "note": "(stereo not given)", "activity change": "-0.617%"}
{"smiles": "CC(C)(C)NCC(O)c1cc(Cl)c(N)c(C(F)(F)F)c1", "note": "(stereo not given)", "activity change": "-11.1%"}
{"smiles": "CC(C)(C)c1ccc(O)cc1", "activity change": "8.27%"}
{"smiles": "CC(Cc1ccccc1)N(C)Cc1ccco1", "note": "(stereo not given)", "activity change": "12.3%"}
{"smiles": "CC(C)(N)Cc1ccccc1Cl", "activity change": "26.3%"}
{"smiles": "Nc1nc(N)nc(NC2CC2)n1", "activity change": "-8.64%"}
{"smiles": "ClCCN1CCCC1", "activity change": "-10.7%"}
{"smiles": "Cc1ncsc1CCCl", "outcome": "inactive"}
{"smiles": "c1ccc(CN2CCNCC2)cc1", "activity change": "1.98% [at 20.4 µM]"}
{"smiles": "O=c1[nH]c2ccccc2n1C1CCNCC1", "activity change": "-6.51%"}
{"smiles": "CN1CC[C@]23c4c5ccc(O)c4O[C@H]2[C@@H](O)CC[C@H]3[C@H]1C5", "activity change": "4.5% [at 8.54 µM]"}
{"smiles": "O=C(O)c1ccc(=O)[nH]c1", "activity change": "10.1%"}
{"smiles": "[N-]=[N+]=CC(=O)OC[C@H](N)C(=O)O", "activity change": "-7.78%"}
{"smiles": "CCC1(c2ccccc2)C(=O)N(COC)C(=O)N(COC)C1=O", "activity change": "12.9%"}
{"smiles": "NCCc1ccc(O)cc1", "activity change": "48.1% [at 9.63 µM]"}
{"smiles": "c1ccc2c(c1)sc1ccccc12", "activity change": "-7.56%"}
{"smiles": "O=C1c2ccccc2C(=O)C1C(=O)C(c1ccccc1)c1ccccc1", "activity change": "-2.13%"}
{"smiles": "CCc1cc2c(s1)-n1c(C)nnc1CN=C2c1ccccc1Cl", "activity change": "-3.2%"}
{"smiles": "CCC(C)C(C)(COC(N)=O)COC(N)=O", "note": "(stereo not given)", "activity change": "-0.999%"}
{"smiles": "C[C@]12CC[C@H]3[C@@H](CCC4=CC(=O)CC[C@@H]43)[C@@H]1CC[C@@H]2OC(=O)CCC1CCCCC1", "activity change": "-14.1%"}
{"smiles": "CNCC(=O)c1ccc(O)c(O)c1", "activity change": "13.8%"}
{"smiles": "CC(C)c1c(CN(C)C(C)Cc2ccccc2)n(C)n(-c2ccccc2)c1=O", "note": "(stereo not given)", "activity change": "37.6%"}
{"smiles": "C[C@@H]1CC2=CC(=O)CC[C@@H]2[C@H]2CC[C@@]3(C)[C@@H](CC[C@]3(C)O)[C@@H]21", "activity change": "10.9%"}
{"smiles": "CN1C(=O)COc2c(C(=O)NC3CN4CCC3CC4)cc(Cl)cc21", "note": "(stereo not given)", "activity change": "-5.62%"}
{"smiles": "C[C@]12Cc3cn[nH]c3C[C@@H]1CC[C@@H]1[C@@H]2CC[C@@]2(C)[C@H]1CC[C@]2(C)O", "activity change": "10.8%"}
{"smiles": "COP(=S)(OC)SCN1C(=O)c2ccccc2C1=O", "activity change": "14.4%"}
{"smiles": "NNc1ccccc1", "activity change": "13.2%"}
{"smiles": "C[C@H](N)C(=O)c1ccccc1", "activity change": "-6.89% [at 9.63 µM]"}
{"smiles": "CC(=O)C1CCOC1=O", "note": "(stereo not given)", "activity change": "-4.49%"}
{"smiles": "CCCOC(=O)c1cncn1C(C)c1ccccc1", "note": "(stereo not given)", "activity change": "23.8%"}
{"smiles": "Clc1ccccc1N1CCNCC1", "activity change": "-4.04%"}
{"smiles": "O=C1CN=C(c2ccccc2)c2cc([N+](=O)[O-])ccc2N1", "activity change": "55.6%"}
{"smiles": "C[C@@H](N)[C@@H](O)c1ccccc1", "activity change": "-4.74%"}
{"smiles": "C[C@]12CCC(=O)C=C1CC[C@@H]1[C@@H]2CC[C@]2(C)C(=O)CC[C@@H]12", "activity change": "11.4%"}
{"smiles": "CCN[C@@H](C)Cc1ccccc1", "activity change": "0.863% [at 9.63 µM]"}
